In PubChem BioAssay (NCATS):
Inconclusive results are not listed. A number with no mark means an inactive call. Active and inactive are the calls of the source. Calls follow the shape of the dose curve; as a rule, active = well fitted inhibition curve with a large enough effect; inconclusive = small, poorly fitted or top-dose-only effect; inactive = flat fitted curve, though single readings scatter.

What follows are molecules tested on HaCat (assay: Cytotoxic Profiling of Annotated Libraries Using Quantitative High-Throughput Screening (AID 1296008; also: nearly all actives have a fitted effect of over 60% in size)). Conditions: Five cell lines viability, CellTiter-Glo ATP luminescence, 48-72 h; hits give low values.
In short: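 Compounds were pin-transferred onto cells and incubated 48 or 72 hr at 37 degree Celsius, 95% humidity. CellTiter-Glo was added, plates sat 10 min at room temperature, then ATP-coupled luminescence was imaged as the viability read-out.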
% is scaled to controls: 0 for no effect and ±100 for the full control effect.

Question: With `CC(C)NC[C@@H](O)COc1ccc(CC(N)=O)cc1` as the molecule, how does the outcome read?
Answer: inactive

Question: `C/C=C1\[C@H]2C=C(C)C[C@]1(N)c1ccc(=O)[nH]c1C2` was tested. Which max response did it give?
Answer: 4.06%

Question: With `C=CCOc1ccccc1OCC(O)CNC(C)C` (stereo not drawn) as the molecule, how does the outcome read?
Answer: inactive

Question: How did the outcome turn out when `CCCNC(C)C(=O)Nc1c(C)csc1C(=O)OC` (stereo not drawn) was run?
Answer: inactive

Question: How did the max response turn out when `O=C(O)[C@@H]1[C@H]2C[C@H]3c4[nH]c5ccccc5c4CCN3C[C@@H]2CC[C@@H]1O` was run?
Answer: 4.24%

Question: Which max response does the source give for `CN[C@@H]1[C@H](O)[C@H](NC)[C@H]2O[C@@]3(O)C(=O)C[C@@H](C)O[C@H]3O[C@@H]2[C@H]1O` here?
Answer: 0.231%

Question: How did the outcome turn out when `Cc1ccc2c(c1)c1c3n2CCNC3CCC1` (stereo not drawn) was run?
Answer: inactive

Question: With `CC(=O)N[C@@H](CC(C)C)C(=O)O` as the molecule, how does the outcome read?
Answer: inactive

Question: With `NC(=O)N[C@@H](CCC(=O)O)C(=O)O` as the molecule, how does the outcome read?
Answer: inactive

Question: `CC(=O)OCC(=O)[C@@]1(O)CC[C@H]2[C@@H]3CCC4=CC(=O)C=C[C@]4(C)[C@@]3(F)[C@@H](O)C[C@@]21C` was tested. Which outcome did it give?
Answer: inactive

Question: Which max response does the source give for `O=C(O)C(S)C(S)C(=O)O` (stereo not drawn) here?
Answer: 3.59%

Question: How did the max response turn out when `NS(=O)(=O)c1cc(C2(O)NC(=O)c3ccccc32)ccc1Cl` (stereo not drawn) was run?
Answer: 3.24%

Question: For `CCOC(=O)OC(C)OC(=O)[C@@H]1N2C(=O)[C@@H](NC(=O)[C@H](N)c3ccccc3)[C@H]2SC1(C)C` (stereo partly drawn), which outcome is on record?
Answer: inactive

Question: For `CC[C@H](C)[C@H](N)C(=O)O`, which outcome is on record?
Answer: inactive

Question: How did the outcome turn out when `COc1ccccc1OCC(O)CO` (stereo not drawn) was run?
Answer: inactive

Question: Which outcome does the source give for `C[N+]1(C)CCCC(OC(=O)C(O)(c2ccccc2)c2ccccc2)C1` (stereo not drawn) here?
Answer: inactive

Question: How did the outcome turn out when `C1CCN2C[C@@H]3C[C@@H](CN4CCCC[C@@H]34)[C@H]2C1` was run?
Answer: inactive

Question: `CN1CC(=O)NC1=N` was tested. Which max response did it give?
Answer: -1.43%

Question: How did the outcome turn out when `CCCCCOC(=O)Nc1nc(=O)n([C@@H]2O[C@H](C)[C@@H](O)[C@H]2O)cc1F` was run?
Answer: inactive

Question: For `CC1(C)S[C@@H]2[C@H](NC(=O)C(C(=O)O)c3ccccc3)C(=O)N2[C@H]1C(=O)O` (stereo partly drawn), which max response is on record?
Answer: -0.997%

Question: How did the max response turn out when `OCCN1C[C@H](O)[C@@H](O)[C@H](O)[C@H]1CO` was run?
Answer: -0.066%

Question: How did the outcome turn out when `CC(=O)N[C@H]1[C@H]([C@H](O)[C@H](O)CO)OC(C(=O)O)=C[C@@H]1N=C(N)N` was run?
Answer: inactive

Question: Which outcome does the source give for `CCN[C@H]1CN(CCCOC)S(=O)(=O)c2sc(S(N)(=O)=O)cc21` here?
Answer: inactive

Question: Which max response does the source give for `CN[C@@H]1[C@@H](O)[C@@H](O[C@@H]2[C@H](O)[C@H](O[C@H]3OC(CN)=CC[C@H]3N)[C@@H](N)C[C@H]2N)OCC1(C)O` (stereo partly drawn) here?
Answer: 1.23%

Question: Which outcome does the source give for `NC(=O)NC1NC(=O)NC1=O` (stereo not drawn) here?
Answer: inactive

Question: How did the outcome turn out when `C/C(=C(\CCO)SS/C(CCO)=C(\C)N(C=O)Cc1cnc(C)nc1N)N(C=O)Cc1cnc(C)nc1N` was run?
Answer: inactive

Question: With `O=c1[nH]c(=O)n([C@H]2C[C@H](O)[C@@H](CO)O2)cc1I` as the molecule, how does the outcome read?
Answer: inactive

Question: For `C[C@]1(Cn2ccnn2)[C@H](C(=O)O)N2C(=O)C[C@H]2S1(=O)=O`, which max response is on record?
Answer: -19.5%

Question: `CN1C(=O)CC(c2ccccc2)C1=O` (stereo not drawn) was tested. Which outcome did it give?
Answer: inactive

Question: With `CC1(c2ccccc2)OC(C(=O)O)=CC1=O` (stereo not drawn) as the molecule, how does the outcome read?
Answer: inactive

Question: With `CCC(C)(CN(C)C)OC(=O)c1ccccc1` (stereo not drawn) as the molecule, how does the outcome read?
Answer: inactive

Question: How did the max response turn out when `CC(=O)N1C[C@H](O)C[C@H]1C(=O)O` was run?
Answer: 4.9%

Question: How did the outcome turn out when `CCOc1ccccc1O[C@H](c1ccccc1)[C@H]1CNCCO1` was run?
Answer: inactive

Question: Which max response does the source give for `CC1(C)[C@@H](OC(=O)CCC(=O)O)CC[C@]2(C)[C@H]3C(=O)C=C4[C@@H]5C[C@@](C)(C(=O)O)CC[C@]5(C)CC[C@@]4(C)[C@]3(C)CC[C@@H]12` here?
Answer: 2.22%

Question: With `CC1(C)S[C@@H]2[C@H](N=CN3CCCCCC3)C(=O)N2[C@H]1C(=O)O` as the molecule, how does the outcome read?
Answer: inactive

Question: How did the outcome turn out when `CO[C@@]1(NC(=O)C(C(=O)O)c2ccc(O)cc2)C(=O)N2C(C(=O)O)=C(CSc3nnnn3C)CO[C@@H]21` (stereo partly drawn) was run?
Answer: inactive

Question: With `OC(CCN1CCCC1)(c1ccccc1)C1CCCCC1` (stereo not drawn) as the molecule, how does the max response read?
Answer: 3.13%

Question: With `C=CCN1C[C@H](C(=O)N(CCCN(C)C)C(=O)NCC)C[C@@H]2c3cccc4[nH]cc(c34)C[C@H]21` as the molecule, how does the max response read?
Answer: -1.25%
